# From PubChem
# NS3h inh CB – hepatitis C NS3 helicase inhibition, primary screen | AID 687043 | 16,000 compounds, 1.6% hits | NS3h Cy5-dT15 DNA binding, fluorescence polarization | inhibition, % at 100 µM;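 active = inhibition above the average over every tested compound plus 3 SD, cut at about 40% in these data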
# Cy5 interf NS3h – Cy5 fluorescence interference, HCV helicase counter-screen | Cy5-dT15 DNA with NS3h; actives lie on both sides; signal over control mean, under 1 quenches | fluorescence interference ratio at 100 µM | 16,000 compounds, 6% hits | AID 720488;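 active = compound fluorescence over control fluorescence at most 0.8, a quencher, or at least a set upper limit, an enhancer; inactive = ratio between 0.8 and the set upper limit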
# Starred values were filed as active, the others as inactive. Rows were chosen to be rich in hits. Some 6.9% of all compounds tested hit in one or more screens of this group.
SMILES,NS3h inh CB,Cy5 interf NS3h
O=C(COc1cccc2ccccc12)NCc1cccnc1,17,0.74*
Cc1nc2cc(NCc3ccc(N(C)C)cc3)ccc2n1Cc1ccccc1,16,0.93
CCOc1ccc2nc(SC3CC(=O)N(c4cccc(OC)c4)C3=O)sc2c1 (stereo not given),4,1
O=C(Nc1ccc(F)cc1)/C(=C\c1cccs1)NC(=O)c1ccccc1,2,1
C/C(=N/N=C1\NC(=O)C(CC(=O)Nc2ccc(Cl)cc2Cl)S1)c1ccc(Cl)cc1 (stereo not given),-29,1.2
COCCOC(=O)c1c(C)oc2ccc(OCc3cccc(Cl)c3)cc12,9,0.79*
[O-][n+]1cc(O)c(Br)c2ccccc21,11,0.7*
COc1ccc(OC(C)C(=O)Nc2ccc(Cl)cc2)cc1 (stereo not given),6,0.97
COC(=O)c1ccc(/C=N\NC(=O)COc2ccc(I)cc2)cc1,5,0.98
CC(Nc1cc(N2CCN(C)CC2)ccc1[N+](=O)[O-])c1ccc(Br)cc1 (stereo not given),19,0.9
CCc1cc(=O)oc2cc(C)cc(OC(C)C(C)=O)c12 (stereo not given),6,1.1
O=C(c1ccccc1)N1CCCC2CCCC21 (stereo not given),4,1
COc1cc(/C=C2\C(=O)NN(c3ccccc3)C2=O)ccc1OCC(=O)O,11,1.1
Cc1cc(C(=O)Nc2ccc(N(C)C)cc2)ccc1[N+](=O)[O-],20,0.24*
Cc1ccc(C(=O)N/C(=C\c2ccco2)C(=O)Nc2ccccc2C)cc1,8,1
O=C(c1cc(-c2ccccc2)nc2ccccc12)N1CCN(Cc2ccccc2)CC1,8,0.98
COc1cc(C=Nc2ccc(S(N)(=O)=O)cc2)ccc1O,5,1.1
COc1ccc(C2CC(C(F)(F)F)n3ncc(C(=O)NC(C)(C)C)c3N2)cc1 (stereo not given),8,0.69*
CCOC(=O)c1c(NC(=O)c2sc3cc(C)ccc3c2Cl)sc(C(N)=O)c1C,7,0.79*
CC12CN3CC(C)(CN(C1)C(=O)c1ccccc1C3=O)C2=O,1,1.1
C=CCN1C(=O)/C(=C\c2ccc(C(=O)OC)cc2)C(=O)NC1=S,-1,0.97
O=C(O)CCC(=O)N1N=C(c2cccs2)CC1c1cccc([N+](=O)[O-])c1 (stereo not given),3,0.99
Cc1ccc(CNC(=O)C(=O)NCc2ccncc2)cc1,-4,1
COC(=O)C1=C(C)NC2=C(C(=O)c3ccccc32)C1c1ccc(F)cc1 (stereo not given),10,0.89
O=C(CSc1cccc2cccnc12)OCC(=O)c1ccccc1,-10,0.93
SMILES,NS3h inh CB,Cy5 interf NS3h
CC(C)(C)CC(C)(C)N=C1NS(=O)(=O)c2cc([N+](=O)[O-])ccc21,3,0.61*
CN(C1=NC(=O)/C(=C\c2ccc(Cl)cc2)S1)c1ccc(O)cc1,8,0.98
O=C(O)c1ccc(NC(=O)c2ccc(Cl)c([N+](=O)[O-])c2)cc1,10,0.9
C=CCN1C(=O)/C(=C\c2ccc(Br)c([N+](=O)[O-])c2)SC1=S,18,0.65*
C=CCc1c(C)nc2cc(-c3cccc(F)c3)[nH]n2c1=O,11,1.2*
Cc1cc(C=C2C(=O)NC(=S)NC2=O)c(C)n1-c1cccnc1,3,1.1
CC1=NN(c2ccc(S(N)(=O)=O)cc2)C(=O)/C1=C\c1ccc(C(C)C)cc1,7,0.94
CCc1nnc(NC(=O)CN2CCN(C(=O)c3ccccc3)CC2)s1,-3,1.1
COc1ccc(Cl)cc1N(CC(=O)NCCSc1nc2ccccc2s1)S(=O)(=O)c1ccccc1,15,0.98
COc1ccc(CC(=O)Nc2sc3c(c2C(=O)Nc2ccccc2Cl)CCCCC3)cc1,10,1
CCC(CO)Nc1cc(Cl)ccc1[N+](=O)[O-] (stereo not given),14,0.69*
CC(COc1ccccc1)NC(=O)c1nn2c(C(F)(F)F)cc(-c3ccccc3)nc2c1Br (stereo not given),10,0.63*
COc1cc(C(=O)Nc2c(C)cccc2C(C)C)c(Br)c(OC)c1OC,7,1.2*
O=[N+]([O-])c1ccc(Nc2nc(OCC(F)(F)C(F)F)nc(OCC(F)(F)C(F)F)n2)cc1,17,0.86
Nc1ccc(NC(=O)c2ccc(Cl)cc2Cl)c(Cl)c1,4,0.63*
O=C(NC(CS)C(=O)O)c1cncc(O)c1 (stereo not given),0,0.64*
COc1ccc(OC)c(Cn2c(O)c(C=C3C=CC=N3)c(=O)[nH]c2=O)c1,17,0.88
COC(=O)CN(c1ccccc1)S(=O)(=O)c1ccccc1[N+](=O)[O-],9,0.92
Cc1ccc(NC(=O)c2cc3ccccc3cc2O)c(C)c1,11,0.77*
CCOc1cccc(-c2nnc(N)s2)c1,-2,1
COc1ccc(NC(=O)c2cccc(Cl)c2)cc1Cl,22,0.7*
O=C(O)COc1ccccc1C1OC2CCCCC2C2=CCCCC21 (stereo not given),6,0.96
O=c1/c(=C/c2ccc(-c3ccccc3Cl)o2)sc2nc3ccccc3n12,7,1
